Most compounds without a hit are left out; they make up all but 10% or so of the library.
HP1b binding inh: HTS for Inhibitors of HP1-beta Chromodomain Interactions with Methylated Histone Tails. Chromobox protein homolog 1 (Homo sapiens), P83916. AlphaScreen HP1-beta / biotin-H3K9me3 peptide binding. Potency, µM (top dose mostly 114 µM), inactives show top-dose activity change, negative = inhibition, most hits filed as inhibitors. hit rate 0.56% among 390,000. AID 540317, 2011; further: potency means the concentration at half of the fitted maximal effect; nearly all actives have a fitted effect of over 70% in size
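HP1-beta protein (50 nM final) preincubated 30 min at room temperature with biotinylated H3(1-18)K9me3 peptide (50 nM) in PBS pH 7.4, 0.01% Tween-20, then compound added for 30 min. AlphaScreen streptavidin donor/nickel chelate acceptor beads (10 ug/mL final), 30 min dark, luminescence read.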
BAZ2B inh: qHTS Assay for Inhibitors of BAZ2B; Bromodomain adjacent to zinc finger domain protein 2B (Homo sapiens), Q9UIF8; AlphaScreen BAZ2B-H3K14Ac peptide displacement; Potency, µM (series often up to 114 µM), without a hit: at the highest dose activity change, negative = inhibition, most hits filed as inhibitors; hit rate 4.4% among 360,000; AID 504333, 2011; further: potency means the concentration at half of the fitted maximal effect; on the % scale 0 is the no-effect control and ±100 the full control effect; nearly all actives have a fitted effect of over 60% in size
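Complex of BAZ2B and biotin-H3K14Ac (50 nM apiece) forms over 30 min at RT, then faces library compounds up to 110 uM for another 30 min; AlphaScreen beads added, 20 min dark incubation, luminescence read.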
G9a inh: qHTS Assay for Inhibitors of Histone Lysine Methyltransferase G9a; G9a H3K9 monomethylation, AlphaScreen, 2 h; Histone-lysine N-methyltransferase EHMT2 (Homo sapiens), Q96KQ7; hit rate 8.8% among 350,000; Potency, µM (top dose mostly 102 µM), for the others: at the highest dose activity, negative = inhibition, hits mostly inhibitors; AID 504332, 2011; further: potency means the concentration at half of the fitted maximal effect; on the % scale 0 is the no-effect control and ±100 the full control effect; nearly all actives have a fitted effect of over 75% in size
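Compounds were preincubated with 20 nM G9a for 15 min, after which biotinylated H3K9 peptide (500 nM) and SAM (20 uM) started a 2 h room-temperature reaction. Monomethylated product was quantified by antibody-based AlphaScreen chemiluminescence.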
JMJD2A Tudor inh: qHTS Assay for Inhibitors of JMJD2A-Tudor Domain. Lysine-specific demethylase 4A (Homo sapiens), O75164. AlphaScreen JMJD2A-Tudor / H3K4me3 peptide binding. Potency, µM (series often up to 114 µM), for inactives: top-dose activity change, negative = inhibition, usual class: inhibitors. hit rate 4.4% among 390,000; further: potency means the concentration at half of the fitted maximal effect; on the % scale 0 is the no-effect control and ±100 the full control effect; nearly all actives have a fitted effect of over 50% in size
Target sequence (O75164 whole entry, looked up, the tested form may be a part): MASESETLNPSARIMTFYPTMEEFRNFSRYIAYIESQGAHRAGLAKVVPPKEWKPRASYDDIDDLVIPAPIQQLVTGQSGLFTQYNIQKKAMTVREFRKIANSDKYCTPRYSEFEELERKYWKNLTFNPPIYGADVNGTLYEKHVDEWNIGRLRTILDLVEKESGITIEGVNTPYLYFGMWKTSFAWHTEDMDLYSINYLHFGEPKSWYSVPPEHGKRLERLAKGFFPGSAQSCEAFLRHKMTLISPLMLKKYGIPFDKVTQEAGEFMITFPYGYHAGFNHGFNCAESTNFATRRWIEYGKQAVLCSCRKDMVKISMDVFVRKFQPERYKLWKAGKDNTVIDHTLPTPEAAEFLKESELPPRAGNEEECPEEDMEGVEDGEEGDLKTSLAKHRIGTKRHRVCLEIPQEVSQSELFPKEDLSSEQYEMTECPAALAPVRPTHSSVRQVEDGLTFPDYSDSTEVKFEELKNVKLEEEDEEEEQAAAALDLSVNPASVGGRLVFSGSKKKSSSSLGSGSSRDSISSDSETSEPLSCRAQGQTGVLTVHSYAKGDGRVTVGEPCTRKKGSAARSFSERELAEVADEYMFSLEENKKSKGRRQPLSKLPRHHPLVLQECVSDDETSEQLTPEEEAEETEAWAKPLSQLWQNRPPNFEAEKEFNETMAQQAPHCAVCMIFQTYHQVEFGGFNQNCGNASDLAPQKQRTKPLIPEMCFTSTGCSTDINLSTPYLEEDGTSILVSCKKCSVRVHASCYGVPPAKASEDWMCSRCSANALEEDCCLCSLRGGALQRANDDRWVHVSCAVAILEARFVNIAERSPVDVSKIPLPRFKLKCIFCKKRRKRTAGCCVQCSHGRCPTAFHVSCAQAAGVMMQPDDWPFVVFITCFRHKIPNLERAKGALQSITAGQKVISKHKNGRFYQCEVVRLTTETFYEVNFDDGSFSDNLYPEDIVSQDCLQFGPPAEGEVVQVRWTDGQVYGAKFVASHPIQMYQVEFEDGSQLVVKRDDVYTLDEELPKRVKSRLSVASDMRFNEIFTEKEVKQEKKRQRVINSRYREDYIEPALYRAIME
Six1-Eya2 blk: qHTS Assay for Inhibitors of the Six1/Eya2 Interaction; Homeobox protein SIX1 (Homo sapiens) + Protein phosphatase EYA2 (Homo sapiens), …; AlphaScreen GST-Six1/His-Eya2 binding, biochemical; hits give low values; activity change, % (no concentration beside the values); hit rate 0.56% among 360,000; AID 651725, 2012; in the data active means activity change below about -65%; inconclusive means mostly about -30% to -63%; further: on the % scale 0 is the no-effect control and ±100 the full control effect
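Homogeneous AlphaScreen proximity assay pairing GST-Six1 with His-tagged Eya2 (added as 5X mix: 250 nM and 500 nM) in 50 mM Tris pH 8.0, 300 mM NaCl, 1 mM TCEP. Glutathione donor and nickel acceptor beads; 1 h, 37 °C, dark.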
CtBP-E1A blk: qHTS Assay for Inhibitors of the CtBP/E1A Interaction. AlphaScreen GST-E1A/His-CtBP binding, 1536-well; hits give low values. activity change, % (concentration not given with the values). hit rate 0.49% among 340,000. AID 651724, 2012; in the data active means activity change below about -65%; inconclusive means mostly about -30% to -63%; further: on the % scale 0 is the no-effect control and ±100 the full control effect
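In 5 uL wells, 23 nL compound meets equimolar GST-E1A and His-CtBP (5X stock 125 nM each) for 2 h, 37 °C. Beads (5X, 50 ug/mL) then 1 h, 37 °C, dark.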
Active calls of the source: *; ? = inconclusive; nt = no result shown; [ ] = dose if it differs, or a comment. Unless noted, the call rests on the fitted dose curve; in most records, active means well fitted inhibition curve with a large enough effect; inconclusive means small, poorly fitted or top-dose-only effect; inactive means no such curve, though single readings can be large or run the other way.

SMILES	HP1b binding inh	BAZ2B inh	G9a inh	JMJD2A Tudor inh	Six1-Eya2 blk	CtBP-E1A blk
CCOC(=O)N1CCC(NC(=O)c2ccc3c(c2)N(Cc2ccc(Cl)cc2)C(=O)c2ccccc2S3=O)CC1 (configuration not stated)	25.5%	-15.4%	-2.6%[59 µM]	-7.1%	nt	nt
Cc1cnc(NC(=O)Nc2ccc(Cl)cc2)s1	22.2%	15.6%	50.1µM*	-9.7%	-11.4	-14.8
CCn1ccnc1CNCc1cn(-c2cc(C)ccc2C)nc1-c1ccccc1	10.1%	39.8µM*	-10.2%	?	-81.7*	nt
CCCC(C)C(=O)Nc1ccc(S(=O)(=O)Nc2nccs2)cc1 (configuration not stated)	39.9%	50.1µM*	nt	-14.1%	-0.4	0.2
Cc1ccc(-n2c(C)cc(/C=N/NC(N)=S)c2C)cc1	-20.1%	?	?	?	?	-19.5
S=C(c1ccc(Br)cc1)N1CCN(Cc2ccccc2)CC1	-34.6%	?	nt	?	-22.8	-22.3
COc1cc(-c2nc3ccc4ccccc4c3c3c2CCC3)cc(OC)c1OC	42.6%	-4.1%	28.0%[12.7 µM]	-7.4%	-0.7	3.0
Oc1cccc(/C=N/NC(=S)Nc2cccnc2)c1O	-13.4%	5.62µM*	11.2µM*	20µM*	-90.6*	-94.7*
CNC(=S)Nc1cccc([N+](=O)[O-])c1	13.6%	-19.2%	?	-0.7%	-9.8	-1.7
CN1CCN(CC(O)COC(c2ccccc2)c2ccccc2)CC1 (configuration not stated)	-4.3%	0.5%	-5.2%	-17.5%	12.0	3.1
O=[N+]([O-])c1cccc(/C([O-])=C(/C(=S)Nc2cccc3ccccc23)[n+]2ccccc2)c1	?	-35.7%	5.62µM*	?	-7.5	-10.2
Cn1ccnc1SCc1ccc(Cl)cc1Cl	7.6%	-12.9%	8.91µM*	?	5.0	-3.2
CCC(=O)OC1C(N(C)C)CC(C)O[C@H]1O[C@H]1[C@H](C)[C@@H](O[C@H]2CC(OC)[C@@H](O)C(C)O2)[C@H](C)C(=O)O[C@@H](CC)[C@](C)(O)[C@@H](O)[C@H](C)C(=O)[C@@H](C)C[C@]1(C)O (some centres not stated)	nt	nt	-12.4%[12.7 µM]	nt	nt	nt
Clc1ccccc1CN1CCN(/N=C/C=C\c2ccco2)CC1	44.7µM*	39.8µM*	35.5µM*	?	?	11.5
COC(=O)N1[C@H](Cc2ccccc2)C=C[C@]1(C)C(=O)NCc1ccccn1	39.0%	-31.5%	?	-28.5%	-2.1	-2.1
CCCCSc1nc(CCC)cc(=O)[nH]1	20.8%	0.4%	?	-10.8%	4.8	12.4
Cc1ccc(OCC(=O)NNC(=O)c2cc(C)[nH]n2)cc1	14.6%	2.0%	-14.0%[59 µM]	?	0.8	3.1
CC(C)Cn1cc(NC(=O)NCc2ccc(Cl)cc2)c2ccccc2c1=O	31.8%	3.4%[57.1 µM]	?	39.8µM*	nt	nt
O=C(O)CCc1ccc(-c2ccccc2)n1CC(=O)O	9.4%	-19.3%	?	?	1.3	-0.4
O=C(NO)c1ccccc1O	53.3%	?	2µM*	-24.8%	6.8	6.6
CCOCc1ccccc1Nc1ncnc2onc(-c3ccc(Cl)cc3)c12	103.6%	-1.7%	45.6%[59 µM]	16.2%	nt	nt
COc1ccccc1CN1CCN(S(=O)(=O)c2ccc(C)cc2)CC1	?	nt	nt	20µM*	-11.8	-0.8
COc1ccccc1OC(C)C(=O)Nc1cccc(-c2nc3ccccc3s2)c1 (configuration not stated)	18.5%	2.3%	8.91µM*	0.3%	nt	nt
Cc1onc(-c2ccccc2Cl)c1C(=O)Oc1ccccc1F	78.8%	112.4%	33.2%[59 µM]	42.2%	nt	nt
CCc1cc(C(=O)Nc2cnn(Cc3ccccc3C)c2)no1	31.4%	1.0%	?	-5.8%	nt	nt
SMILES	HP1b binding inh	BAZ2B inh	G9a inh	JMJD2A Tudor inh	Six1-Eya2 blk	CtBP-E1A blk
COc1ccc(-n2sc3ccc(F)cc3c2=O)cc1	-5.1%	8.91µM*	0.0%[0.501 µM]	11.2µM*	-15.8	-9.1
Cc1ccc(N2CC(NC(=O)c3cccs3)CC2=O)cc1 (configuration not stated)	32.3%	-16.9%	4.5%[59 µM]	2.6%	nt	nt
O=C1C=CC(=O)C(CNc2ccc(C(=O)OCc3ccccc3)cc2)=C1	39.8µM*	nt	nt	39.8µM*	-17.4	-14.7
COc1ccc(OC)c(CCNc2nccn(-c3ccc(C)c(C)c3)c2=O)c1	?	25.1µM*	15.8µM*	56.2µM*	nt	nt
CCN(Cc1cc(=O)n2ccsc2n1)Cc1nc2cc(OC)c(OC)cc2c(=O)[nH]1	11.0%	3.1%	12.6µM*	-7.4%[11.4 µM]	9.4	22.7
CCc1ccc(C2CC(c3ccccc3)Nc3nc(N)nn32)cc1 (configuration not stated)	54.7%	-19.6%	6.0%	-7.7%	7.0	2.1
CCN(CC)CCNC(=O)c1ccc2c(c1NCCO)C(=O)c1ccccc1C2=O	?	39.8µM*	39.8µM*	?	?	nt
Cc1ncoc1C(=O)Nc1ncc([N+](=O)[O-])s1	?	?	4.47µM*	39.8µM*	-20.0	0.0
CN(C)CCCOc1cccc(Oc2ccccc2)c1	?	?	14.1µM*	56.2µM*	-3.6	-5.0
Cc1cc(C)c2c(-n3cccc3)c(C(=O)NCCc3ccccc3)sc2n1	0.1%	-11.4%	-43.2%[59 µM]	-24.5%	nt	nt
O=C(CN1CCOCC1)OCCCc1ccccc1	73.5%	10.2%	-49.7%[2.33 µM]	-8.4%	-1.1	3.9
CCOC(=O)c1sc2ncn(CC(=O)Nc3ccc(OC)c(Cl)c3)c(=O)c2c1C	33.9%	3.3%	4.2%[59 µM]	0.3%	nt	nt
CC(=O)N1[C@H](Cc2ccccc2)C=C[C@]1(C)C(=O)NCc1ccc(C)o1	19.5%	-10.8%	6.31µM*	-20.1%	-0.9	4.5
O=C1Nc2ccccc2/C1=C/c1ccccc1Cl	-2.0%	-30.4%	4.7%	-23.0%	-3.1	1.6
CCCn1c(N2CCN(CC(=O)c3c(C)n(C)c4ccccc34)CC2)nc2c1c(=O)[nH]c(=O)n2C	6.6%	1.2%	-37.5%	-13.7%	3.9	-6.2
Cc1ccc(C)c(-n2cc(CNCCc3cnccn3)c(-c3ccccc3)n2)c1	30.7%	-19.8%	-0.4%	-7.8%	-0.1	nt
O/N=C1/CCc2nonc2/C1=N/O	13.4%	10µM*	0.708µM*	?	?	-18.0

Screens: PubChem BioAssay, National Center for Advancing Translational Sciences (NCATS)
